Measured values reported in PubChem BioAssay (Tox21).
Where “and” joins values, the source holds several entries; their conditions need not be identical. Equal values may be shown once. Results filed as inconclusive are left out. Entries that show only a call come without a potency. A structure can be active in one record and inactive in another. Calls of active or inactive are those of the source. Unless noted, the call rests on the fitted dose curve; in most records, active means well fitted curve in the direction sought with a large enough effect in the repeat runs; inconclusive means weak or mixed curves; inactive means no such curve, though single readings can be large; an effect the other way counts as inactive or inconclusive.

Assays:
[1] = qHTS assay to identify small molecule agonists of the RXR signaling pathway - cell viability counter screen (AID 1159529); further: nearly all actives have a fitted effect of over 50% in size; further: potency means the concentration at half of the fitted maximal effect
Summary of the method: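 CellTiter-Glo luminescence gave viability in the wells also read for beta-lactamase. Cells (RXR-alpha-UAS-bla HEK 293T, 2% charcoal-stripped FBS medium) had 5 hr plating, then 16 hr compound exposure at 37 C; tetraoctyl ammonium bromide served as positive control.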

[2] = qHTS assay to identify small molecule antagonists of the retinoid acid receptor (RAR) signaling pathway - cell viability counter screen (AID 1159551); further: nearly all actives have a fitted effect of over 35% in size; further: potency means the concentration at half of the fitted maximal effect
Summary of the method: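 C3RL4 RARE-luciferase line; cpds + retinol 1 uM final, 6 h, 37 C/5% CO2; CellTiter-Glo ATP luminescence, 30 min RT.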

[3] = qHTS assay to identify small molecule antagonists of the estrogen related receptor (ERR) signaling pathway from Tox21 library - cell viability counter screen (AID 1224834); further: nearly all actives have a fitted effect of over 30% in size; further: potency means the concentration at half of the fitted maximal effect
Summary of the method: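 Multiplexed viability counter screen in ERR cells: 17.5 h compound exposure at 37 C, CellTiter-Fluor added, 30 min at 37 C/5% CO2, fluorescence read.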

[4] = target: Luciferin 4-monooxygenase (Photinus pyralis) (UniProt P08659); experiment: qHTS assay to identify small molecule inhibitors of firefly luciferase (AID 1224835); further: nearly all actives have a fitted effect of over 25% in size; further: potency means the concentration at half of the fitted maximal effect
Summary of the method: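 Inhibition of purified Photinus luciferase is measured by luminescence. Substrate levels (D-luciferin, ATP) sit at their KM values. Each compound is tested in a concentration series.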

[5] = qHTS assay to identify small molecule agonists of the constitutive androstane receptor (CAR) signaling pathway - cell viability counter screen (AID 1224836); further: series mostly up to about 92 µM; nearly all actives have a fitted effect of over 45% in size
Summary of the method: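 Cell viability multiplexed with the CAR agonist screen: CellTiter-Fluor fluorescence after 23 hr at 37 C. HepG2-CYP2B6-hCAR cells got compounds at 15 concentrations with PK11195 at 0.75 uM final.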

[6] = qHTS assay to identify small molecule antagonists of the constitutive androstane receptor (CAR) signaling pathway - cell viability counter screen (AID 1224837); further: nearly all actives have a fitted effect of over 45% in size; further: potency means the concentration at half of the fitted maximal effect
Summary of the method: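 Read-out: CellTiter-Fluor fluorescence after 23 hr at 37 C/5% CO2. Cells: HepG2 double-stable for hCAR and CYP2B6-2.2kb. Compounds tested at 15 concentrations in the presence of CITCO, final concentration 50 nM.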

[7] = qHTS assay to identify small molecule antagonists of the estrogen related receptor signaling pathway with the pleiotropic PPARgamma coactivator (PGC) from Tox21 10K library - cell viability counter screen (AID 1224840; active means well fitted cell-killing curve with a large enough effect in the repeat runs, not every such curve was filed as active; further: nearly all actives have a fitted effect of over 40% in size; further: potency means the concentration at half of the fitted maximal effect)
Summary of the method: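 Fluorescence read-out of CellTiter-Fluor viability reagent, added after cells had been exposed to compound in DMSO for 17.5 h at 37 C; 30 min development at 37 C/5% CO2. Cells: PGC/ERR line, 2,000/well.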

[8] = target: Thyrotropin receptor (Homo sapiens) (UniProt P16473); experiment: qHTS assay to identify small molecule agonists of the thyroid stimulating hormone receptor (TSHR) signaling pathway (AID 1224843; calls by dose curve; further: nearly all actives have a fitted effect of over 45% in size)
Summary of the method: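 Agonist activity read as cAMP rise via d2/cryptate HTRF competition, 1 h room-temperature detection, in HEK293 cells expressing TSHR. Fifteen-point titrations, each run in triplicate, with a 30 min room-temperature incubation beforehand.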

[9] = qHTS assay to identify small molecule antagonists of the estrogen related receptor signaling pathway with the pleiotropic PPARgamma coactivator (PGC) from Tox21 10K library (AID 1224841; call rule not given here; further: series mostly up to about 92 µM; actives are mostly falling curves and most rising ones were filed inactive; nearly all actives have a fitted effect of over 50% in size)
Summary of the method: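 Luminescence read-out (One-Glo luciferase reagent, 30 min at room temperature) from PGC/ERR cells exposed to DMSO-dissolved test compounds for 18 h at 37 C; cells, 2,000 per well, had been preincubated 6 h before compound transfer.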

[10] = qHTS assay to identify small molecule agonists of the estrogen related receptor signaling pathway with the pleiotropic PPARgamma coactivator (PGC) from Tox21 10K library (AID 1224842); further: nearly all actives have a fitted effect of over 15% in size
Summary of the method: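 Luminescence from One-Glo (30 min, room temperature) measured after PGC/ERR cells had 18 h at 37 C with pinned compound (23 nL in DMSO). Cells had been seeded at 2,000 per well and pre-incubated 6 h.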

[11] = qHTS assay to identify small molecule antagonists of the retinoic acid receptor (RAR) signaling pathway (AID 1159552; further: nearly all actives have a fitted effect of over 50% in size; further: potency means the concentration at half of the fitted maximal effect)
Summary of the method: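 Luminescent RARE reporter read-out in C3RL4 cells: 6 hr co-treatment at 37 C of test compounds with retinol at 1 uM final. Cells plated overnight beforehand; luciferase reagent incubated 30 min at room temperature before reading.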

[12] = qHTS assay to identify small molecule agonists of the retinoic acid receptor (RAR) signaling pathway (AID 1159553)
Summary of the method: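 RARE-luc C3RL4 cells; overnight attachment 37 C/5% CO2; compound (DMSO) 6 hr; luciferase reagent, 30 min RT; luminescence read-out.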

[13] = target: Nuclear receptor subfamily 1 group I member 3 (Homo sapiens) (UniProt Q14994); experiment: qHTS assay to identify small molecule antagonists of the constitutive androstane receptor (CAR) signaling pathway (AID 1224838);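 further: HepG2 cells stably expressing hCAR with CYP2B6 luciferase reporter stimulated by CITCO; nearly all actives have a fitted effect of over 40% in size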; further: potency means the concentration at half of the fitted maximal effect
Summary of the method: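 Read-out: ONE-Glo luciferase luminescence after 30 min at room temperature. HepG2-CYP2B6-hCAR double-stable cells, compounds in 15-point titration plus 50 nM CITCO final, 24 h at 37 C/5% CO2.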

Sequence of Luciferin 4-monooxygenase (Photinus pyralis) (P08659 whole entry, looked up): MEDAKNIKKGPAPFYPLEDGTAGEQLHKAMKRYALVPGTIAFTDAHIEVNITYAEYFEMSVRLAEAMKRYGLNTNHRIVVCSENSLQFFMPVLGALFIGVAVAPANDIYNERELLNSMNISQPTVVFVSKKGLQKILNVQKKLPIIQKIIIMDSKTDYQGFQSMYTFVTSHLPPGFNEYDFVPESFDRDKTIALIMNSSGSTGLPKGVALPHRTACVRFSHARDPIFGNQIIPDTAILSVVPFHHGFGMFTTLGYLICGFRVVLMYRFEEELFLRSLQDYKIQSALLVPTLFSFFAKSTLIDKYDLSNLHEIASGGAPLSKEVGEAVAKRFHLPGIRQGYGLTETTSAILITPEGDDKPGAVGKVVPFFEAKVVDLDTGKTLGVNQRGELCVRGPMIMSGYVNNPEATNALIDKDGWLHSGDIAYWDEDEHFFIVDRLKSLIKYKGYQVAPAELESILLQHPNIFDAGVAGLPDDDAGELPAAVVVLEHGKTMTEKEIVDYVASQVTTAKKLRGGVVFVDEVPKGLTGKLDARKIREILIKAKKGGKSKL
Sequence of Thyrotropin receptor (Homo sapiens) (P16473 whole entry, looked up): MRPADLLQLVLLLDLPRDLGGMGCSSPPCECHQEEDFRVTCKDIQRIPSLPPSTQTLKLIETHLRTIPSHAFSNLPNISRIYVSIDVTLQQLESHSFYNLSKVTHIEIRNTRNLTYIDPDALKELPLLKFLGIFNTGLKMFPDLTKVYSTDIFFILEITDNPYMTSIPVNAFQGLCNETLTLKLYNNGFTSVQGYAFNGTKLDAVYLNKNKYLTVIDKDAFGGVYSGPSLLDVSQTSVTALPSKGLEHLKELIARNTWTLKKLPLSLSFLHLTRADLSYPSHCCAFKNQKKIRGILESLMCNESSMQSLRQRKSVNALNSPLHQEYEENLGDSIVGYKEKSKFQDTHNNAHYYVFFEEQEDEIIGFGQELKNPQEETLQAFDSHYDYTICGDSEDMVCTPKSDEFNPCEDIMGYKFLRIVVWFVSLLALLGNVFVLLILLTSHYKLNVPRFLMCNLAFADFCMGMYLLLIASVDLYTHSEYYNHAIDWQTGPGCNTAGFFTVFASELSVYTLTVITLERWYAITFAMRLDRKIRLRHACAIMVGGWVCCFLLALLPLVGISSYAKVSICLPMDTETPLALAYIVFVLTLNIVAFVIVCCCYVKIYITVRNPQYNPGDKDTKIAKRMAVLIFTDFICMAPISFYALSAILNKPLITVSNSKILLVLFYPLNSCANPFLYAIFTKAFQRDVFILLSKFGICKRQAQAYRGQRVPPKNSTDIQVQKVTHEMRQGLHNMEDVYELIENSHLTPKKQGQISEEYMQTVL
Sequence of Nuclear receptor subfamily 1 group I member 3 (Homo sapiens) (Q14994 whole entry, looked up): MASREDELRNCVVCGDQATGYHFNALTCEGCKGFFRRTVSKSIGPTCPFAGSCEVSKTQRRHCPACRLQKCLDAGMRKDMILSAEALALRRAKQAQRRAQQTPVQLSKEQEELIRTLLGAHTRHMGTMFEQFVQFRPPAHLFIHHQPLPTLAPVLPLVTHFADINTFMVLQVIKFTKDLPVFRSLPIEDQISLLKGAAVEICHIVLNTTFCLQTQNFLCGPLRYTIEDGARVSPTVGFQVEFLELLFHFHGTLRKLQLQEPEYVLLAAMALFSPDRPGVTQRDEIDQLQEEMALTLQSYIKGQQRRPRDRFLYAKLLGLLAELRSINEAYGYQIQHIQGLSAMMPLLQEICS

| Structure (SMILES) | Potency [1] | Potency [2] | Potency [3] | Potency [4] | Potency [5] | Potency [6] | Potency [7] | Potency [8] | Potency [9] | Potency [10] | Potency [11] | Potency [12] | Potency [13] |
| --- | --- | --- | --- | --- | --- | --- | --- | --- | --- | --- | --- | --- | --- |
| CC(Cl)(Cl)C(=O)O | inactive | inactive | inactive | inactive | inactive | inactive | inactive | inactive |  |  |  |  |  |
| CCCCCCCCCCCCOS(=O)(=O)O | 34.7 µM (active) and 21.9 µM (active) and inactive | inactive | inactive |  | inactive | inactive | inactive |  |  |  |  |  |  |
| Nc1ccc(-c2ccc(N)c(Cl)c2)cc1Cl | inactive | inactive | 54.5 µM (active) | 35.8 µM (active) and 33.2 µM (active) and 12.6 µM (active) | inactive | inactive | inactive and 27.3 µM (active) | inactive |  |  |  |  |  |
| CCCCCCCCCCCCn1cc[n+](C)c1 |  | 49 µM (active) and inactive |  | inactive |  |  |  |  |  |  |  |  |  |
| O=C(O)CC(O)(CC(=O)O)C(=O)O | inactive | inactive | inactive | inactive | inactive | inactive | inactive |  |  |  |  |  |  |
| O=C(O)C(Cl)Cl | inactive | inactive | inactive | inactive | inactive | inactive | inactive | inactive |  |  |  |  |  |
| CCCCn1cc[n+](C)c1C | inactive | inactive | inactive | inactive | inactive | inactive | inactive |  |  |  |  |  |  |
| O=C(O)COc1ccc(Cl)cc1Cl | inactive | inactive | inactive | inactive | inactive | inactive | inactive |  |  |  |  |  |  |
| O=c1[nH]c(=O)n(Cl)c(=O)n1Cl | inactive | inactive | inactive | inactive | inactive | inactive | inactive |  | inactive | inactive |  |  |  |
| CCCn1cc[n+](C)c1 | inactive | inactive | inactive | inactive | inactive | inactive | inactive | inactive |  |  |  |  |  |
| C[N+](C)(C)Cc1ccccc1 | inactive | inactive | inactive | inactive | inactive | inactive | inactive | inactive |  |  |  |  |  |
| CCCCn1cc[n+](C)c1 | inactive | inactive | inactive |  | inactive | inactive | inactive |  |  |  |  |  |  |
| CCCCCCCCCCCCCCCCn1cc[n+](C)c1 |  | inactive and 61.7 µM (active) and 43.4 µM (active) |  | 81.4 µM (active) and inactive |  |  | inactive and 61.7 µM (active) and 27.4 µM (active) | inactive |  |  | inactive and 27.6 µM (active) and 13.7 µM (active) | inactive | inactive and 30.9 µM (active) and 27.4 µM (active) |
| COc1ccc(N)cc1 | inactive | inactive |  | inactive | inactive | inactive | inactive | inactive |  |  |  |  |  |
| C=CCOC(Cn1ccnc1)c1ccc(Cl)cc1Cl (stereo not given) | inactive | inactive | 30.7 µM (active) and 48.6 µM (active) and 29.8 µM (active) | inactive |  | 61.1 µM (active) | 48.6 µM (active) and inactive | inactive |  |  |  |  | 38.7 µM (active) and 48.6 µM (active) and inactive |
| CCCC[N+]1(C)CCCC1 | inactive | inactive | inactive | inactive | inactive | inactive | inactive |  |  |  |  |  |  |
| CCCCCCn1cc[n+](C)c1 | inactive | inactive | inactive | inactive | inactive | inactive | inactive |  |  |  |  |  |  |
